# HEK293 cAMP ctrl: raises cAMP in parental HEK293 cells, TSHR agonist counter-screen; parental HEK293 CNG cAMP sensor, membrane potential fluorescence; 2.5% of 73,000 active; Potency, µM (doses to about 57.1 µM), for the others: top-dose activation, most hits filed as activators; also: % of control where 0% means no effect; nearly all actives have a fitted effect of over 55% in size
#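 Parental HEK 293 cells stably expressing a modified CNG channel (no TSHR) report cAMP rise as membrane depolarization. Membrane potential dye with 100 uM RO 20-1724 was loaded for 60 min at room temperature, then compound added for 30 min; fluorescence read at 590 nm.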
# GBA activity: alters purified human glucocerebrosidase activity; purified enzyme, resorufin glucoside fluorescence (screen aimed at inhibitors), 20 min; 1.1% of 48,000 active; P04062; AID 360; Potency, µM; in the data active = potency below about 15 µM; inconclusive = mostly about 16 µM to 33 µM;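 also: the screen sought inhibitors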
#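 Compounds titrated against 0.2 nM normal enzyme, 30 uM resorufin beta-D-glucopyranoside substrate, citrate/phosphate buffer with taurocholate and tween-20, pH 5.9. Reaction ran 20 min at room temperature; fluorescence (Ex 548/Em 600) gave AC50.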
# TSHR agonist: TSH receptor (human) agonism. P16473. HEK293-CNG-TSHR cells (CNG channel as cAMP sensor), membrane potential dye, cAMP. Potency, µM (top dose mostly 57.1 µM), for the others: at the top dose activation, hits mostly activators. 0.48% of 73,000 active. AID 926; active = well fitted activation curve with a large enough effect in the main read-out, with a control signal flat, not every such curve was filed as active; inconclusive = small, poorly fitted or top-dose-only effect, or a change in a side signal; inactive = no such curve, though single readings can be large or run the other way; % of control where 0% means no effect;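 also: the control signal comes from parental cells without the receptor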
#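 cAMP rise detected as CNG-channel membrane depolarization by fluorescent dye (emission 590 nm), 30 min after compound, following 60 min dye loading containing 100 uM RO 20-1724 at room temperature. Cells: TSHR/CNG HEK 293, with parental CNG HEK 293 as control.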
# ERK AVP inh: inhibitors of vasopressin-stimulated ERK signaling pathway; 0.99% of 72,000 active; HEK293-V1b, vasopressin-stimulated pERK AlphaScreen; Potency, µM (titrated, usually from 57.5 µM), inactives show at the highest dose activity, negative = inhibition, most hits filed as inhibitors; AID 995; also: % is scaled to controls: 0 for no effect and ±100 for the full control effect; nearly all actives have a fitted effect of over 55% in size
#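 V1b-HEK293 cells; cpd 30 min 37C; 25 nM vasopressin 5 min; lyse 10 min; AlphaScreen beads 5 hr RT. Normalized to DMSO basal and 25 nM vasopressin; AC50 by Hill fit.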
# PK Bst: pyruvate kinase (B. stearothermophilus) modulation; purified pyruvate kinase, luminescence ATP production; ribose 5-phosphate activator present at AC10; Potency, µM; 1.2% of 51,000 active; AID 361; in the data active = potency below about 11 µM; inconclusive = mostly about 12 µM to 25 µM;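 the screen sought inhibitors and activators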;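 also: scaled between full activation by ribose 5 phosphate and full inhibition by luteolin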
# FLuc inh: firefly luciferase inhibition | 2.2% of 72,000 active | purified firefly luciferase, luminescence, 8 min | AID 411 | Potency, µM (titrated, usually from 57.1 µM), inactives show top-dose activity change, negative = inhibition, most hits filed as inhibitors; also: % is scaled to controls: 0 for no effect and ±100 for the full control effect; nearly all actives have a fitted effect of over 40% in size
# Target sequence (P08659 whole entry, looked up): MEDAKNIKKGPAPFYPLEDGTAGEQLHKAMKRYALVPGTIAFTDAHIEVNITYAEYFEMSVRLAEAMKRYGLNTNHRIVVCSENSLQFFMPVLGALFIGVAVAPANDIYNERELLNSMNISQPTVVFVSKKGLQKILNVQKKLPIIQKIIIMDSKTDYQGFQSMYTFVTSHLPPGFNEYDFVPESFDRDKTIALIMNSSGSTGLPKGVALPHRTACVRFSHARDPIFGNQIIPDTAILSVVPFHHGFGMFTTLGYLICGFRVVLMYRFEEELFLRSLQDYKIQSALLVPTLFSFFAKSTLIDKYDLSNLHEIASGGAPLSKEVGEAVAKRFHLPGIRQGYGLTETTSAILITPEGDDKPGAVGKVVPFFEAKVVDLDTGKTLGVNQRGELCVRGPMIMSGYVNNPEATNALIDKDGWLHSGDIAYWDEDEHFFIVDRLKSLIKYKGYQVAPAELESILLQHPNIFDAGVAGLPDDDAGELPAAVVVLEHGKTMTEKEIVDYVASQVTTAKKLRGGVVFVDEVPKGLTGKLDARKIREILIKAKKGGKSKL
#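 Inhibition of light generation by firefly luciferase from ATP and luciferin was profiled with concentration-response curves per sample, ATP held at 10 uM within the enzyme's linear range. Plates were read by luminescence after an 8-minute ambient incubation.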
# Numbers without * were called inactive; i = inactive; ? = inconclusive; . = no result shown; [ ] = remark or other dose. The list is not random: actives were taken first. Their share in the collection is about 6.1%. Unless noted, calls follow the shape of the dose curve; as a rule, active = well fitted curve in the direction sought with a large enough effect; inconclusive = small, poorly fitted or top-dose-only effect, or another doubt; inactive = no such curve, though single readings can be large; an effect the other way counts as inactive or inconclusive. Potency is read from the fitted curve at half-maximal effect.
SMILES,HEK293 cAMP ctrl,GBA activity,TSHR agonist,ERK AVP inh,PK Bst,FLuc inh
CNc1ncnc2ccc(-c3cccc(OC)c3)cc12,21%,.,10%,-22%,.,2%[2.29 µM]
Cc1cccc(N2CCN(CC(=O)NCC3CCCCC3)CC2)c1C,?,.,?,25µM*,>57,1%
O=c1c2ccccc2nc(-c2ccco2)n1/N=C/c1ccco1,2%,>77,26%,-26%,>57,-4%
Cc1cc(CNC(=O)[C@H](C)[C@H]2C[C@]2(C)[C@H](NC(=O)OCc2ccccc2)c2ccccc2)nn1C,?,.,?,5%,.,.
Cc1ccc(S(=O)(=O)N2CCN(C(=O)CN3CCc4ccccc4C3)CC2)cc1,10µM*,>77,?,5%,>57,4%
COc1ccc(N2CCN(c3cc(C)c4ccc(O)cc4n3)CC2)cc1,-47%,.,?,.,.,-4%
COc1ccc(OC)c2c(C)cc(N3CCN(C(=O)c4ccc(F)cc4)CC3)nc12,-17%,i,-13%,32µM*,.,-1%
c1ccc(-c2nc(NCC3CCCO3)c3ccccc3n2)nc1 (stereo not given),.,.,.,.,>11,-1%[25.5 µM]
C=CCn1c(SCc2ccc(C#N)cc2)nnc1-c1cccc(OC)c1,3.2µM*,>77,?,-6%,>57,5%
CC(C)CN1CCC2(CC1)CCN(C(=O)c1ccco1)CC2,7%,.,4%,13%,.,0%[11.4 µM]
O=S(=O)(c1ccccc1)N1CCC2(CCCN(c3ccncc3)C2)CC1,20µM*,.,?,-11%,.,1%[11.4 µM]
CC(Oc1ccc(Cl)cc1Cl)c1nc(-c2ccccn2)no1 (stereo not given),22%[11.4 µM],.,23%[11.4 µM],23%,.,-7%
CCCCCc1nc2c(=O)n(C)c3ccccc3c2o1,?,>77,?,14%,.,0%
CCOc1cccc(-c2nnc3sc(COc4ccccc4)nn23)c1,.,.,.,.,>26,3%[25.5 µM]
COc1ccc(OC)c(NC(=O)c2cc(S(=O)(=O)NCc3ccco3)ccc2F)c1,18%,5.3*,.,-7%,>57,1%
CC(=O)C(C)Oc1ccc2c3c(c(=O)oc2c1)CCCCC3 (stereo not given),16%,>77,25µM*,-8%,.,-30%
CCOC(=O)CSc1nc(N)c(C(=O)Nc2ccc(N(C)C)cc2)s1,.,.,.,.,i,13µM*
COc1cccc(Oc2c(C)oc3c(CN4CCOCC4)c(O)ccc3c2=O)c1,14%,>77,3%,-4%,>57,1%
Cc1ncsc1C(=O)Nc1nc2c(s1)CC(C)CC2 (stereo not given),3%,>77,0%,-17%,10*,10µM*
CCCN(CCC)S(=O)(=O)c1cccc(C(=O)Nc2ccc3c(c2)OCO3)c1,16µM*,.,?,14%,>57,-2%
C#C[C@@]1(O)CC[C@H]2[C@H]3CCC4=Cc5oncc5C[C@]4(C)[C@@H]3CC[C@@]21C,7%,.,29%,.,.,-1%
CC(C)(C)c1cc2c(O)c(c1)Cc1cc(C(C)(C)C)cc(c1O)Cc1cc(C(C)(C)C)cc(c1O)Cc1cc(C(C)(C)C)cc(c1O)Cc1cc(C(C)(C)C)cc(c1O)Cc1cc(C(C)(C)C)cc(c1O)Cc1cc(C(C)(C)C)cc(c1O)Cc1cc(C(C)(C)C)cc(c1O)C2,3%[11.4 µM],.,5%[11.4 µM],13%[11.5 µM],.,1%[11.4 µM]
CCCSc1nnc(-c2cccc(S(=O)(=O)N(C)C)c2)n1-c1cc(OC)ccc1OC,7.9µM*,i,?,-2%,>57,2%
O=C(c1ccccc1)N(Cc1ccccc1)c1ccccn1,21%[11.4 µM],.,4µM*,-11%,.,2%
O=C(OCC1OC(OC(=O)c2cc(O)c(O)c(OC(=O)c3cc(O)c(O)c(O)c3)c2)[C@@H](OC(=O)c2cc(O)c(O)c(OC(=O)c3cc(O)c(O)c(O)c3)c2)C(OC(=O)c2cc(O)c(O)c(OC(=O)c3cc(O)c(O)c(O)c3)c2)C1OC(=O)c1cc(O)c(O)c(OC(=O)c2cc(O)c(O)c(O)c2)c1)c1cc(O)c(O)c(OC(=O)c2cc(O)c(O)c(O)c2)c1 (stereo not given in full),.,.,.,13µM*,.,.
SMILES,HEK293 cAMP ctrl,GBA activity,TSHR agonist,ERK AVP inh,PK Bst,FLuc inh
OC(CCN1CCOCC1)(c1ccc(Cl)cc1)C1CCCCC1 (stereo not given),16µM*,i,?,14%,>57,3%
CCC1=C2CC[C@H]3C(=O)NC(=O)[C@H]3[C@H]2[C@@]2(C)C(=NCC3CC3)OC(=O)N2C1=O,.,.,.,8%,.,.
COC(=O)[C@@H]1CC[C@H](C)[C@@H](c2ccc(C)cc2)N1C(=O)c1ccc(/C=N\OC[C@@H](O)[C@H]2O[C@H]3OC(C)(C)O[C@H]3[C@@H]2O)cc1,1%[11.4 µM],.,1%[11.4 µM],17%[11.5 µM],.,0%[11.4 µM]
NC(=O)c1cc(-c2ccccc2)nc(N2CCCCCC2)n1,16%,>77,.,8%,>57,0%
Cn1cc(-c2nc3cnc(Oc4ccccc4)nc3n(C3CC3)c2=O)c2ccccc21,14%[2.29 µM],.,4%,6%,.,0%[11.4 µM]
CCN1C(=O)[C@H]2[C@H]3[C@H](O)[C@H](O)C/C(=N/OCC(C)C)[C@H]3CC[C@@H]2C1=O,-5%[11.4 µM],.,4%[11.4 µM],3%[11.5 µM],.,1%[11.4 µM]
CCN(CC)S(=O)(=O)c1ccc(Nc2cc(C)nc3ncnn23)cc1,-1%,>77,-3%,-18%,>57,-2%
CC(=O)c1ccc(OC2C=CC(c3ccc(Cl)cc3)OC2CO)cc1 (stereo not given),1%[11.4 µM],.,2%[11.4 µM],3%[11.5 µM],.,.
CCn1c(C)nc2cc(C(=O)OC(C(F)(F)C(F)F)C(F)(F)C(F)F)ccc21,?,?,?,-5%,.,20µM*
Cc1c(CCC(=O)O)c(=O)oc2cc3occ(-c4ccc(F)cc4)c3cc12,-8%,>77,-2%,-15%,8.3*,-1%
O=C(Nc1cccc(Cl)c1N1CCCC1)c1cc2ccccc2o1,25µM*,>77,?,32%,.,0%
CCc1ccc(CCC(=O)Nc2nnc(CC)s2)o1,0%,12*,0%,-16%,>57,4%
c1ccc(-c2noc(-c3ccc4ccccc4c3)n2)nc1,24%,.,.,-24%,0.16*,0.2µM*
CCN(CC)CCCCn1c(-c2ccccc2)nc2c(N(CCOC)CCOC)nc(C)nc21,?,.,?,-22%,.,.
CCOc1ccc2nc(NCCNC(=O)C(C)C)c(C)cc2c1,?,?,?,7%,.,-2%
Cc1cccc(N2CCN(c3nnnn3-c3ccccc3)CC2C)c1 (stereo not given),25µM*,.,?,-14%,>57,3%
O=C(N[C@@H](Cc1ccccc1)C(=O)O)c1cccnc1,25%,.,1%,.,.,2%
CN(C)c1ccc(N=Cc2ccco2)cc1,-21%,.,-38%,?,.,20µM*
COc1cccc(C2CC(c3ccccc3C)n3nc(N)nc3N2)c1 (stereo not given),7%,.,0%,-22%,.,1%
Cc1nc(CC(=O)Nc2nc(-c3ccccc3)cs2)cs1,28%,>77,14%,13%,>11,-11%
Cn1c(C(=O)N2CCCC(C(=O)NCCCSC3CCCCC3)C2)cc2sccc21 (stereo not given),?,i,?,16µM*,>57,0%
CCOc1cccc(-c2nnc3sc(COc4ccc(C)cc4)nn23)c1,25µM*,>77,?,-27%,>57,0%
CCN1CCN(c2ccc(NC(=O)c3cccc4ncccc34)cc2)CC1,0%,8.7*,0%[11.4 µM],2%,>57,-1%
CC1CCc2sc3nc(NCc4ccco4)n4ncnc4c3c2C1 (stereo not given),2%,>77,10%,?,i,-2%
CCCCn1c(-c2ccccc2)nnc1-c1ccccc1,?,>77,?,-5%,>57,0%
O=C(O)C[C@@H](C(=O)O)c1ccccc1[N+](=O)[O-],?,.,?,7%[11.5 µM],.,1%[11.4 µM]

# Assay outcomes (PubChem)
